Results taken from ChEMBL document CHEMBL1961873, “Compounds: GSK PKIS; Assays: Nanosyn kinase panel” (2012).

Tests used:
[1] = target: Sphingosine kinase 1 (Homo sapiens) (UniProt Q9NYA1); settings: at 1 µM;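 note: mean SPHK1 inhibition value reported from the GSK PKIS kinase panel screen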
[2] = target: T1, Sphingosine kinase 2 (Homo sapiens) (UniProt Q9NRA0); settings: at 0.1 µM
T1 sequence (whole entry): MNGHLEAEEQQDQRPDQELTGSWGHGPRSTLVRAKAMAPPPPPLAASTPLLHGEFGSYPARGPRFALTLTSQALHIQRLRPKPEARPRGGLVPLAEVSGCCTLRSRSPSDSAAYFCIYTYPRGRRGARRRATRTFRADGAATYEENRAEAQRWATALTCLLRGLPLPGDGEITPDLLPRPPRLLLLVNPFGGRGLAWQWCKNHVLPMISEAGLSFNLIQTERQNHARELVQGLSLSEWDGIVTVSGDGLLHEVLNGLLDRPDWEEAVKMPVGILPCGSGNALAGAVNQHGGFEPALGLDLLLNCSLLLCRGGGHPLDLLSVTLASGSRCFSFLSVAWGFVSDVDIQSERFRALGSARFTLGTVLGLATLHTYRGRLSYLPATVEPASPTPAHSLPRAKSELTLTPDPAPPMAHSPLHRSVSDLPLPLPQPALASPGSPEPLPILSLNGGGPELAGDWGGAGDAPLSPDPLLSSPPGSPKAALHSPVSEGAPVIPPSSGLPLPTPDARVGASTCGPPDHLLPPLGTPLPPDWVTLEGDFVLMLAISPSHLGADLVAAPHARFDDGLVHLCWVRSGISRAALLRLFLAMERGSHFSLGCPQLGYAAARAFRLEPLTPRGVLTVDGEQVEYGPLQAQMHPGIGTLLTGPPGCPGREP

[3] = target: T1, Sphingosine kinase 2 (Homo sapiens); settings: at 1 µM
[4] = target: Casein kinase II subunit alpha (Homo sapiens) (UniProt P68400); settings: at 0.1 µM
[5] = target: Casein kinase II subunit alpha (Homo sapiens) (UniProt P68400); settings: at 1 µM
[6] = target: T2, Inhibitor of nuclear factor kappa-B kinase subunit alpha (Homo sapiens) (UniProt O15111); settings: at 0.1 µM
T2 sequence (whole entry): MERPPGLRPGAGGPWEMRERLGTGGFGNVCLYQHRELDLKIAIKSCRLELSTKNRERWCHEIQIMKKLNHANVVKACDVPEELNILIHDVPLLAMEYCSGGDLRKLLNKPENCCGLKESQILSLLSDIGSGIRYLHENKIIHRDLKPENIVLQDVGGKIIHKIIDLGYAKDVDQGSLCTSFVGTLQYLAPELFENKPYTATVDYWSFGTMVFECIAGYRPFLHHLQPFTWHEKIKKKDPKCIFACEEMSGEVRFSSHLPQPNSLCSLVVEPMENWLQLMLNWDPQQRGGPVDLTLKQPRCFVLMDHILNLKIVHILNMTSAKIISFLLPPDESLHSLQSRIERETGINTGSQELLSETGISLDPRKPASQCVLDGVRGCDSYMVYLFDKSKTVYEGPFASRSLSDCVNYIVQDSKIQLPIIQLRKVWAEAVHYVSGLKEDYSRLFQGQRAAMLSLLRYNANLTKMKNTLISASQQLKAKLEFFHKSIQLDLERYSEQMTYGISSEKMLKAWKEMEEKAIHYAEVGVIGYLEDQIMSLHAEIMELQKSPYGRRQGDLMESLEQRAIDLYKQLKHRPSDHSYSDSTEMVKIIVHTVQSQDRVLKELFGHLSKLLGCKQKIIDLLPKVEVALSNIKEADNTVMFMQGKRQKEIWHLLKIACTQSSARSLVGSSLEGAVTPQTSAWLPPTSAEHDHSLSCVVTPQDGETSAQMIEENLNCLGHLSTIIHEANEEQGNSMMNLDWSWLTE

[7] = target: T2, Inhibitor of nuclear factor kappa-B kinase subunit alpha (Homo sapiens); settings: at 1 µM
[8] = target: T3, Inhibitor of nuclear factor kappa-B kinase subunit beta (Homo sapiens) (UniProt O14920); settings: at 0.1 µM
T3 sequence (whole entry): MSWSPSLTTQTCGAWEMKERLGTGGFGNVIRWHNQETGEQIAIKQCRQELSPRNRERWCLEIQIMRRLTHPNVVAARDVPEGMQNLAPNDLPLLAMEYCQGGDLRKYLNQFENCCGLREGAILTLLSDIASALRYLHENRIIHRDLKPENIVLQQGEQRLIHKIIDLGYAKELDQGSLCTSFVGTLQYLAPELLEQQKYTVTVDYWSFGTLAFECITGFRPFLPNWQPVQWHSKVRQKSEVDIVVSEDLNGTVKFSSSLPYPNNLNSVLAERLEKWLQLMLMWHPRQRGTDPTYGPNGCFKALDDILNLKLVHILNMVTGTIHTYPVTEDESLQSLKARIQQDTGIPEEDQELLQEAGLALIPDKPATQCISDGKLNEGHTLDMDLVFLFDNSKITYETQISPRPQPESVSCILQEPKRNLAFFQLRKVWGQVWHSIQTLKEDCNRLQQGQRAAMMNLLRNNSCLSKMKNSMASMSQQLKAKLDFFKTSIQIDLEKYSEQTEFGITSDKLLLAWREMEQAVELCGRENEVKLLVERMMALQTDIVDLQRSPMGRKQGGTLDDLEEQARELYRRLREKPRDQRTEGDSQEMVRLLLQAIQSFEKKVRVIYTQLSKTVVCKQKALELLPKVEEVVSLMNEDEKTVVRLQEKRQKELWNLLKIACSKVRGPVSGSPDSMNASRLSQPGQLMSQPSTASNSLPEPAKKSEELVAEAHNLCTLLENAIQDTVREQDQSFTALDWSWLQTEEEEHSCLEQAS

[9] = target: T3, Inhibitor of nuclear factor kappa-B kinase subunit beta (Homo sapiens); settings: at 1 µM
[10] = target: T4, Inhibitor of nuclear factor kappa-B kinase subunit epsilon (Homo sapiens) (UniProt Q14164); settings: at 0.1 µM
T4 sequence (whole entry): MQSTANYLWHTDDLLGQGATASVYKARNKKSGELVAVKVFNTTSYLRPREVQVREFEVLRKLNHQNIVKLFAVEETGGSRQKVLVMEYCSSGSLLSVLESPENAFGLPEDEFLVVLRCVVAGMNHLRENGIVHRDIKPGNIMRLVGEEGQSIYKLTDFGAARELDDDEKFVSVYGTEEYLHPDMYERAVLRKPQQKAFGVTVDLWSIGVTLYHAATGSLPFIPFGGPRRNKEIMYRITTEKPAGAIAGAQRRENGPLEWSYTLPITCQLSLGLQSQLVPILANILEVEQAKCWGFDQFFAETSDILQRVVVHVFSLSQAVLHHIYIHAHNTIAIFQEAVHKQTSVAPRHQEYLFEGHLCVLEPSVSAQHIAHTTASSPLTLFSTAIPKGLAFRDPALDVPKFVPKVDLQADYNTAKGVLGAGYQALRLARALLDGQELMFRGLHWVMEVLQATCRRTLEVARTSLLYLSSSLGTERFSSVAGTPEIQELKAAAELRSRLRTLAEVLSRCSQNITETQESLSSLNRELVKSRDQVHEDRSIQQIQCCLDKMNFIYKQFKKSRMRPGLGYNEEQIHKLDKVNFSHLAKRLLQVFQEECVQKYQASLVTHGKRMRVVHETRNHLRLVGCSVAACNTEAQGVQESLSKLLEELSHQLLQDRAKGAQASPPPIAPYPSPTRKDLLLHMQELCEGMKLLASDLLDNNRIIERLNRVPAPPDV

[11] = target: T4, Inhibitor of nuclear factor kappa-B kinase subunit epsilon (Homo sapiens); settings: at 1 µM
[12] = target: T5, Serine/threonine-protein kinase Nek1 (Homo sapiens) (UniProt Q96PY6); settings: at 0.1 µM
T5 sequence (whole entry): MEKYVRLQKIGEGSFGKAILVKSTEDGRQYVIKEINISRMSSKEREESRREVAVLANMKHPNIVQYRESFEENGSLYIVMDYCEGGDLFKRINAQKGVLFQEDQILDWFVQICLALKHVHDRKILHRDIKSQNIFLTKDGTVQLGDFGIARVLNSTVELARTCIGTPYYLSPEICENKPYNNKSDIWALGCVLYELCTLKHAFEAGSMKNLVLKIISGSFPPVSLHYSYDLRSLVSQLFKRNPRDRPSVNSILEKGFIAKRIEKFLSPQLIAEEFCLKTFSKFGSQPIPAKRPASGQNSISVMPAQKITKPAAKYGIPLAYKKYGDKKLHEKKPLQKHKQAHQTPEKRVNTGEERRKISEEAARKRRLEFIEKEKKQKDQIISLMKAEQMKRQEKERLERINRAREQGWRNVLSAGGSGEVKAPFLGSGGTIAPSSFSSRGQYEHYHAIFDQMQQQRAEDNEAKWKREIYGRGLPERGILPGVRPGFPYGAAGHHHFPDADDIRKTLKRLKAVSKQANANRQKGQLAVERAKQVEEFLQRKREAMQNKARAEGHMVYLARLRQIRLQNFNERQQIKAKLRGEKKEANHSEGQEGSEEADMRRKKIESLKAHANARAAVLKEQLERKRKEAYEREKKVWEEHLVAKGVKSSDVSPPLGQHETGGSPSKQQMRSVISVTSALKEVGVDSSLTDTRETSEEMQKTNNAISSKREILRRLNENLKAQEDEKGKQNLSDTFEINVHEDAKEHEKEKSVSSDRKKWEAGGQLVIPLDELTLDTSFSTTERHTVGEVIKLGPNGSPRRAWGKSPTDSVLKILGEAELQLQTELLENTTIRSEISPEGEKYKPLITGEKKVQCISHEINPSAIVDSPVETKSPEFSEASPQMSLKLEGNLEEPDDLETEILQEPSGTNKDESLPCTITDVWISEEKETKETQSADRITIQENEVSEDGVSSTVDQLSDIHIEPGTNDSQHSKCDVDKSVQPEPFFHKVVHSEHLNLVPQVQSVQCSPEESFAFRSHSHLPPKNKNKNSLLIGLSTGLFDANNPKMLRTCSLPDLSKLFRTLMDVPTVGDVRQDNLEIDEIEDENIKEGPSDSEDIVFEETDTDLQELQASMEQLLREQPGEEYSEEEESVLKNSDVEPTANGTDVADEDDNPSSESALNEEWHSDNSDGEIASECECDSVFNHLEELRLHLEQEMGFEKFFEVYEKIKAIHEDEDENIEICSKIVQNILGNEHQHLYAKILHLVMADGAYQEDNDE

[13] = target: T5, Serine/threonine-protein kinase Nek1 (Homo sapiens); settings: at 1 µM
[14] = target: T6, Serine/threonine-protein kinase Nek2 (Homo sapiens) (UniProt P51955); settings: at 0.1 µM
T6 sequence (whole entry): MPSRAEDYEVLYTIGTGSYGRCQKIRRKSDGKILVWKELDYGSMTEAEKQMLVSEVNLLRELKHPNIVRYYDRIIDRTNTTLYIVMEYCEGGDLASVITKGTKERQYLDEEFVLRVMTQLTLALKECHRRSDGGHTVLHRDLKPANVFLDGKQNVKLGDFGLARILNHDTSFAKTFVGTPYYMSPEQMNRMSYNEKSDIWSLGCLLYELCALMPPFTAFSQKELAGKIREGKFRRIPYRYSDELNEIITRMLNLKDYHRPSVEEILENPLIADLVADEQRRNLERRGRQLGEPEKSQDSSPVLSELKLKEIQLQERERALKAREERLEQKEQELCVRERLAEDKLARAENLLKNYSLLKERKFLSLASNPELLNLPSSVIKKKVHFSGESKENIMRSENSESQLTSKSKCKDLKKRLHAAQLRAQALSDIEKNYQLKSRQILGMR

[15] = target: T6, Serine/threonine-protein kinase Nek2 (Homo sapiens); settings: at 1 µM
[16] = target: Serine/threonine-protein kinase Nek6 (Homo sapiens) (UniProt Q9HC98); settings: at 0.1 µM
[17] = target: Serine/threonine-protein kinase Nek6 (Homo sapiens) (UniProt Q9HC98); settings: at 1 µM
[18] = target: Serine/threonine-protein kinase Nek7 (Homo sapiens) (UniProt Q8TDX7); settings: at 0.1 µM
[19] = target: Serine/threonine-protein kinase Nek7 (Homo sapiens) (UniProt Q8TDX7); settings: at 1 µM
[20] = target: T7, Serine/threonine-protein kinase Nek9 (Homo sapiens) (UniProt Q8TD19); settings: at 0.1 µM;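 note: reported value is the mean percent inhibition of NEK9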
T7 sequence (whole entry): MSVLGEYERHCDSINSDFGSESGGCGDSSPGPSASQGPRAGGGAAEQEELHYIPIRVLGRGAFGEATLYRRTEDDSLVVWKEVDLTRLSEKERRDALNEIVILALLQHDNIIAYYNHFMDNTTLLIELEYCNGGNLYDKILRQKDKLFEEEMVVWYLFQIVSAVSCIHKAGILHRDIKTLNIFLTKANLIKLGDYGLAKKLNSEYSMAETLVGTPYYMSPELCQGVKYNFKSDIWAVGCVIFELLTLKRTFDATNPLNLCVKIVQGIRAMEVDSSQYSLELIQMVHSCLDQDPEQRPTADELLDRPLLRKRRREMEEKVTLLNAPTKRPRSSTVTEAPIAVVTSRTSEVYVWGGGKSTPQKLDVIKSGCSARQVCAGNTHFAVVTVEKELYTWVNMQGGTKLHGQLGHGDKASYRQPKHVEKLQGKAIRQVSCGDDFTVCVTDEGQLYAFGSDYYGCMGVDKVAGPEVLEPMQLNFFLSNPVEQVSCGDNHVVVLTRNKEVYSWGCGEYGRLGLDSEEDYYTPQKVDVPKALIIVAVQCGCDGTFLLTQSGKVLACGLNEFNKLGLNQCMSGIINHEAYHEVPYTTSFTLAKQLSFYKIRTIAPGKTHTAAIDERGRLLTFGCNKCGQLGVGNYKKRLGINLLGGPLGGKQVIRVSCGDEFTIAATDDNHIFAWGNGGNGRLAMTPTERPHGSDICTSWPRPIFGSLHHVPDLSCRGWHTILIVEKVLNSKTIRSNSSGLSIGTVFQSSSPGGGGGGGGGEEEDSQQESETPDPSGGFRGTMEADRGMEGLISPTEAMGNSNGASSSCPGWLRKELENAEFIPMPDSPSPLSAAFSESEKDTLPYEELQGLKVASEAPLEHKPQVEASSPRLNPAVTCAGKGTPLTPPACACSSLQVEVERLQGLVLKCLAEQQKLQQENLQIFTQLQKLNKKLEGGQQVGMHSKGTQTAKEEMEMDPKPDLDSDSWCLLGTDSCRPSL

Sequence of Serine/threonine-protein kinase Nek6 (Homo sapiens) (Q9HC98 whole entry): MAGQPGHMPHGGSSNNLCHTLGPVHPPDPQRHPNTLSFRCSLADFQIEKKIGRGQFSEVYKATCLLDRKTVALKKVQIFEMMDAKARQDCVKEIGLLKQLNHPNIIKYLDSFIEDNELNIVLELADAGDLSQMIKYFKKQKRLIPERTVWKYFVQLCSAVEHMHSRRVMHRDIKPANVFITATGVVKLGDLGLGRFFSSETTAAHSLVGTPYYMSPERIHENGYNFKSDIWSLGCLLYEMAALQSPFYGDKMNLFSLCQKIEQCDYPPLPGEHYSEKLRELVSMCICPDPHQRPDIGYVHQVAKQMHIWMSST
Sequence of Casein kinase II subunit alpha (Homo sapiens) (P68400 whole entry, looked up): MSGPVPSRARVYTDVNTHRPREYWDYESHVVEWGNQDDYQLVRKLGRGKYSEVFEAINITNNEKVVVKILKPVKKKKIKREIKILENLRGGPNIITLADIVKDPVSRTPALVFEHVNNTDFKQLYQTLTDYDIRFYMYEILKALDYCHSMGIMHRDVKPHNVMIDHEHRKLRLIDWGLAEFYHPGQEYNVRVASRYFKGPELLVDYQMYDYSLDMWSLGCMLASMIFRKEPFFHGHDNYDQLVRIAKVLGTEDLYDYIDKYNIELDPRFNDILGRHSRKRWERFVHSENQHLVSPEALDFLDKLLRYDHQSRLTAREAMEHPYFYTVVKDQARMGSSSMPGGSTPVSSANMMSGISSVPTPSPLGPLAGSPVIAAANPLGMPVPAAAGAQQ
Sequence of Serine/threonine-protein kinase Nek7 (Homo sapiens) (Q8TDX7 whole entry, looked up): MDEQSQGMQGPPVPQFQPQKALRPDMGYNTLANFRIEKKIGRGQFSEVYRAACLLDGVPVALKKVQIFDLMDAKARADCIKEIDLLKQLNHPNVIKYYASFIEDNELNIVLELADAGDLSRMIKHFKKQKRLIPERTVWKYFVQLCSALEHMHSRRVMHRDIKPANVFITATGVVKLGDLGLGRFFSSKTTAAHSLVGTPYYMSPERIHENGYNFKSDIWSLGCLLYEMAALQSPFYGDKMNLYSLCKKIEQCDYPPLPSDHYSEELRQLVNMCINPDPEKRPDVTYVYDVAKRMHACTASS
Sequence of Sphingosine kinase 1 (Homo sapiens) (Q9NYA1 whole entry): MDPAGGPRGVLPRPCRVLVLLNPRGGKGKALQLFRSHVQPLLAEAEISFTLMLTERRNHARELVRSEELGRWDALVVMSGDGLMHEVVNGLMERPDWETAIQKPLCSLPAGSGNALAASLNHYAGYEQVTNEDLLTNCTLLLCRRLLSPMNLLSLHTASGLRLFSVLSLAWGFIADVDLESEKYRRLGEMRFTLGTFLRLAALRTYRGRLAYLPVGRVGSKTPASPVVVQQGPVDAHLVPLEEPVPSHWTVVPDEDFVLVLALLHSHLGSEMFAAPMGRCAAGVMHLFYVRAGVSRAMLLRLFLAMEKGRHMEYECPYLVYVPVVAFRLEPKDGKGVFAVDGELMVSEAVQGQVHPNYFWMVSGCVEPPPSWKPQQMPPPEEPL

In the case of `Nc1nccc(-c2c(-c3ccc(F)cc3)nn3cc(C(F)(F)F)ccc23)n1`, the inhibition [1] is reported as 11.1%, the inhibition [2] is reported as -0.68% and the inhibition [3] is reported as 0%. The inhibition [4] was 15.6%, the inhibition [5] was 2.55% and the inhibition [6] was -2.07%. The inhibition [7] was -2.01%, the inhibition [8] was 1.03% and the inhibition [9] was 0.86%. It also gave an inhibition [10] of 1.65%, an inhibition [11] of 0.39% and an inhibition [12] of -0.26%. The inhibition [13] was -0.62%, the inhibition [14] was 0% and the inhibition [15] was 1.3%. It also gave an inhibition [16] of 0.29%, an inhibition [17] of -2.61% and an inhibition [18] of -1.44%. The inhibition [19] was 0.7% and the inhibition [20] was 0.57%.
